# From PubChem BioAssay
# Calls of active or inactive are those of the source. How the calls were made is not given here.
# Target: Pantothenate synthetase (Mycobacterium tuberculosis (strain ATCC 25618 / H37Rv)) (UniProt P9WIL5)
# Test: Coupled enzyme confirmation of inhibitors against recombinant Mtb PanC (AID 375);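 further: 0% = full reaction with vehicle and 100% = no enzyme background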
# Details: coupled enzyme assay; at 10 µM, hits give high values
# Chain of Pantothenate synthetase (Mycobacterium tuberculosis (strain ATCC 25618 / H37Rv)) (P9WIL5 whole entry, looked up): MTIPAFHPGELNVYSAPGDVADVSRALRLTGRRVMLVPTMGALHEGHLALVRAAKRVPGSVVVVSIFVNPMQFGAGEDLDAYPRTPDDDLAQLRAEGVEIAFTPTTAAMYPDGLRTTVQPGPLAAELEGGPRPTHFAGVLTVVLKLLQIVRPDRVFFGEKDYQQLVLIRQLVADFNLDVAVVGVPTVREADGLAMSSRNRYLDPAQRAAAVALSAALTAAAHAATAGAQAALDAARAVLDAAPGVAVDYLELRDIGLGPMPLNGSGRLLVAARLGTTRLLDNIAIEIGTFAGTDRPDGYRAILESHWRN
row,Structure (SMILES),inhibition
1,COc1ccccc1S(=O)(=O)Cc1ccc(C(=O)N2CCOCC2)o1,0% (inactive)
2,N#CC(C(=O)NCCc1ccccc1)c1nc2ccccc2nc1N1CCOCC1 (stereo unspecified),0% (inactive)
3,O=C(c1ccco1)N1CCN(CC2CC3C=CC2C3)CC1 (stereo unspecified),7% (inactive)
4,COc1ccc(CCn2c(NCCCN3CCOCC3)nc3c2c(=O)[nH]c(=O)n3C)cc1,0% (inactive)
5,Cc1ccccc1NC(=O)CSc1nc(N)c(C#N)c(-c2cccs2)c1C#N,0% (inactive)
6,OCc1cn(-c2ccccc2)nc1-c1ccc2c(c1)OCCO2,0% (inactive)
